# Pf Dd2 inh = blocks in vitro growth of P. falciparum Dd2; P. falciparum Dd2 growth, SYBR Green, 72 h; Potency, µM (top dose mostly 28.9 µM), inactives show at the highest dose activity, negative = inhibition, usual class: inhibitors; 4.3% of 120,000 active; active = well fitted inhibition curve with a large enough effect;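 note: plate controls were DMSO vehicle for no effect and reference drug for full effect; nearly all actives have a fitted effect of over 65% in size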
#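 Infected erythrocytes (Dd2, 0.3% parasitemia, 2.5% hematocrit final) are added to compound in RPMI-1640/Albumax II medium, grown 72 h at 37C in low oxygen, then lysed with saponin/Triton-X containing SYBR Green and read by fluorescence.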
# An asterisk follows results filed as active; i = inactive; [ ] = dose if it differs, or a comment. The entries come from a sample that favours hits as a whole. Potency is the fitted concentration of half-maximal effect.
SMILES,Pf Dd2 inh
O=C(NCc1cccc(Cl)c1)C1CCN(C(=O)c2sccc2-n2cccc2)CC1,-1%
CCc1ccc(S(=O)(=O)NCc2nc3cccnc3n2Cc2cccc(OC)c2)cc1,-18%
O=C1CCN(S(=O)(=O)c2ccccc2)CCCN(C(=O)Cc2cccc(F)c2)CCN1,-13%
CCCCN1C(=O)c2ccccc2C(C(=O)NCCC(=O)OC)C12CCCCC2 (stereo not given),-11%
CCN(CC)c1ccc(C(=O)Nc2ccc3nc(N(CC)CC)cc(C)c3c2)cc1,-18%
O=C(Nc1ccncn1)[C@@H]1C[C@@H](c2ccc(F)cc2)N(Cc2ccccc2)C1,i
COc1cc(CNCCCO)ccc1OCC(O)CN1CCSCC1 (stereo not given),-13%
CC(C)n1cnnc1CC1CCCN(C(=O)c2n[nH]c3ccccc23)C1 (stereo not given),-3%
CCN1c2cc(C(=O)Nc3ccc(OC(F)(F)F)cc3)ccc2C(=O)N2CCCCC21 (stereo not given),1.8µM*
COc1ccc(NC(=O)c2ccco2)cc1NC(=O)c1cccc(C)c1OC,-21%
Cc1cc(C)cc(NC(=O)COCc2cc(-c3ccc4c(c3)OCO4)on2)c1,129%
COc1cc(C(=O)N2CCC(c3nc4ccccc4s3)CC2)cc(OC)c1OC,96%
CC(C)CC(=O)N1CCC(N2CCCC(C(=O)NCc3ccccc3)C2)CC1 (stereo not given),-17%
O=C(Nc1ccc(S(=O)(=O)Nc2ncccn2)cc1)c1cc(=O)c2ccccc2o1,41%
COc1cccc(-c2ccc3c(N)c(C(=O)Nc4ccc(Cl)cc4F)sc3n2)c1,23%
CSc1ccc(/C=C/c2nc3ccccc3n2S(=O)(=O)c2ccc(F)c(C)c2)cc1,i
Cc1ccc(OC(=O)CSc2nnc(-c3cccs3)o2)cc1C,39%
Cc1ccc(/C=C/c2onc(C)c2S(=O)(=O)N2CCC(C(=O)N3CCC(N(C)C(C)C)CC3)CC2)cc1,10µM*
COc1cccc(-c2cc(C3CCN(C(=O)Nc4ccc(F)cc4)CC3)[nH]n2)c1,5.6µM*
NCc1cccc(-c2cncnc2)c1,6%[44.1 µM]
O=C(Nc1ccccc1Cl)N1CCC2(CC1)Oc1ccccc1C(=O)N2Cc1ccc(F)cc1,14µM*
Cc1noc([C@@H]2CN(CC3CC3)C[C@H]2CO)n1,23%
COCC1CN(C(C)=O)CC12CCN(C(=O)COc1cccc(C)c1)CC2 (stereo not given),i
CCOC(=O)c1ccc(NC(=O)CCc2c(C)nc3c(-c4ccc(F)cc4)c(C)nn3c2C)cc1,3.5µM*
Cc1ccc(-n2c(C3CCN(C(=O)c4cc(Cl)ccc4F)CC3)n[nH]c2=O)cc1,i
SMILES,Pf Dd2 inh
COc1ccc(NC(=O)Cn2c(-c3ccccc3)nc(C)c(CCO)c2=O)cc1OC,i
CCN(CC)CCCNC(=O)c1ccc2c(Cl)c3c(nc2c1)CCCC3,11µM*
Cc1ccc(C)c(OCC(=O)c2ccc3c(c2)N(CCCC(=O)NC2CCCCC2)C(=O)CO3)c1,-21%
O=C(Oc1ccc(F)cc1)c1nc(SCc2ccc(F)cc2)ncc1Cl,12%
Cc1ccc(-n2c3c(c(=O)[nH]c2=O)C(NS(=O)(=O)c2ccc(C)cc2)(C(F)(F)F)C(=O)N3)cc1 (stereo not given),22%
Cc1cccc(N(C)c2nc3ccc(C(=O)c4ccccc4)cc3n3c(C)nnc23)c1,-27%
Cc1ccc2c(c1)nc1n2[C@@H](CNC(=O)c2ccncc2)COC1,10%[44.1 µM]
O=[S+]1([O-])NCC2(CCN(Cc3ccccc3C(F)(F)F)CC2)Nc2ccccc21,13µM*
CN(C)c1ccc(Nc2nc3ccccc3n3nnnc23)cc1,7.9µM*
CC(C)c1noc([C@@H]2C[C@H](NS(=O)(=O)c3ccc(C#N)cc3)CN2C)n1,i
CCc1ccc(C(=O)COC(=O)C(NC(=O)C2CCC(C)CC2)C(C)C)cc1 (stereo not given),11%
COc1cccc(CN2Cc3cc(NC(=O)c4cc(OC)cc(OC)c4)ccc3OCC2=O)c1,4.5µM*
O=C(c1cc(Cl)ccc1F)N1CCN(c2cc(-c3cccs3)[nH]n2)CC1,i
CN(C)c1ccc(CN2CCNc3cnc(-c4ccccc4)cc3C2)cc1,-6%[44.1 µM]
CCCN1CCCC12Cc1ccccc1CN(C(=O)CNC(C)=O)C2 (stereo not given),9%
CC(C)OCCCNC(=O)c1nn(C)c2c1CSc1ccccc1-2,-23%
COc1ccc(CNC(=O)CSc2ncc3c(n2)-c2cc(Cl)ccc2N(Cc2ccccc2)S3(=O)=O)cc1,-29%
Brc1ccc(-c2nc(N3CCN(c4ccccc4)CC3)c3ccccc3n2)cc1,-5%
CCc1ccc(-c2cn3c(n2)sc2cc(C(=O)NC4CCCCC4)ccc23)cc1,i
Cc1nn(-c2ccc(C(F)(F)F)cc2)c(C)c1[C@@H]1C=C[C@@H](NC(=O)COc2ccccc2)C1,-4%
CN(Cc1ccccc1)Cc1cc(C[C@@H]2CC[C@H](O)[C@@H](CNC(=O)Nc3ccccc3)O2)no1,i
OC[C@H]1CCN(Cc2cn(-c3ccccc3)nc2-c2ccncc2)C[C@@H]1O,-30%
CNC(=O)[C@@H]1CN(C(=O)CCc2c[nH]c3ccccc23)C[C@H]1c1n[nH]c(C)n1,0%
CC(C)COc1ccc(C2=NC(c3ccncc3)=Nc3ccc(F)cc3N2)cc1,-2%
O=C(Nc1ccccc1)O[C@@H]1CO[C@H]2[C@@H]1OC[C@@H]2n1nnnc1SCc1ccco1,i
SMILES,Pf Dd2 inh
CC1(C)[C@H](Cc2cc(COc3ccccc3)on2)C[C@@H]1NC(=O)C1CCC1,11µM*
Cc1nccn1Cc1nnc(C2CCCN(CC3CCC3)C2)n1C (stereo not given),-1%
Cc1ccccc1CN1CCCN(CC(=O)Nc2c(C)cccc2C)S1(=O)=O,51%
C1CNCC(c2nc(CCOCC3CCOCC3)no2)C1 (stereo not given),-4%
Cc1ccc(C)c(N2CCN(C(=O)NCc3noc4ccc(C)cc34)CC2)c1,-9%
CC(C)c1cccc(-c2cc(NCc3ccccn3)nc3[nH]ccc23)n1,8.9µM*
CC(=O)N1CC2(Cc3ccccc31)CN(C(=O)c1ccc(Cl)cc1)C2,-19%
COc1cccc(N2C(=O)CSC23C(=O)N(CC(=O)Nc2cc(C)ccc2C)c2ccccc23)c1 (stereo not given),8.9µM*
CCOc1ccccc1CN1CCC2(CCN(C(=O)c3cccc(OC)c3)CC2)Oc2ccccc21,-31%
CC(C)c1nc2c(c(-c3ccc(O)cc3)n1)CN(C(=O)N(C)C)CC2,i
COc1cccc(C(=O)c2sc(Nc3ccc(F)c(Cl)c3)nc2N)c1,i
CC(C)CN1C(=O)c2cccn2CC1C(=O)NCc1cc(F)ccc1F (stereo not given),i
CNC(=O)CCn1ncc2cc(OC3CCc4cccc(-c5ccccc5)c43)ccc21 (stereo not given),2.8µM*
Cc1ccccc1Oc1c(CCC(=O)N(C)C(C)C)c(C)nn1-c1ccccc1C,-14%
CCNC(=O)N1CCC(c2noc(-c3cccnc3)n2)C1 (stereo not given),69%[5.79 µM]
COc1ccc(-c2cn3cc(C(=O)NCC(N)=O)nc3c(=O)n2CC2CC2)c(F)c1,-28%
